# Assay outcomes as filed in PubChem BioAssay.
# This is a sample that favours compounds with a hit; in the whole collection about 19% have one here.
# TDP1 cell CPT = qHTS for Inhibitors of human tyrosyl-DNA phosphodiesterase 1 (TDP1): qHTS in cells in presence of CPT; chicken DT40 Tdp1-/-;hTDP1 cells + 20 nM CPT, ATP luminescence, 48 h; Potency, µM (doses to about 46.2 µM), inactives show at the highest dose activity change, negative = growth inhibition, actives largely listed as inhibitors; hit rate 12% among 420,000; note: potency is the fitted concentration of half-maximal effect; % is set by controls: 0 for no effect and ±100 for the full control effect; nearly all actives have a fitted effect of over 55% in size
#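 Chicken DT40 Tdp1-/- cells complemented with human TDP1, 400 cells/well, exposed to compounds plus 20 nM camptothecin for at least 48 h at 37 C; viability read as ATP content by CellTiter-Glo luminescence.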
# BCR signal inh = qHTS Assay to Find Inhibitors of Chronic Active B-Cell Receptor Signaling. ABC-DLBCL IkBa-CBG/CBR reporter, luminescence ratio, 4 h. Potency, µM (highest dose often 46.1 µM), for inactives: at the highest dose activity change, negative = inhibition, actives largely listed as inhibitors. hit rate 0.05% among 340,000. AID 493014, 2011; active = well fitted inhibition curve with a large enough effect in the signal ratio, with a control signal flat, not every such curve was filed as active; inconclusive = small, poorly fitted or top-dose-only effect, or effect the other way, or a change in a side signal; the % refers to the signal ratio;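 note: potency is the fitted concentration of half-maximal effect; plate controls were basal doxycycline-induced cells for no effect and cells given 10 µM MG132 for full effect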
#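 TMD8 ABC-DLBCL cells carrying doxycycline-inducible green luciferase fused to IkappaBalpha plus unfused red luciferase were exposed to compounds (up to 46 uM) for 4 hrs at 37C. Activity came from the overlap-corrected green/red luminescence ratio.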
# TDP1 cell noCPT = qHTS for Inhibitors of human tyrosyl-DNA phosphodiesterase 1 (TDP1): qHTS in cells in absence of CPT. DT40 Tdp1-/- hTDP1 cells, no CPT, ATP luminescence, 48 h. Potency, µM (titrated, usually from 46.2 µM), inactives show top-dose activity change, negative = growth inhibition, hits mostly inhibitors. hit rate 15% among 420,000; note: potency is the fitted concentration of half-maximal effect; % is set by controls: 0 for no effect and ±100 for the full control effect; nearly all actives have a fitted effect of over 55% in size
#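 No-CPT arm: Tdp1-/-;hTDP1 DT40 cells (400/well) plus compounds, incubated ≥48 hr at 37 °C. Readout CellTiter-Glo luminescence.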
# SW480 rereplic = A quantitative high throughput screen for small molecules that induce DNA re-replication in SW480 colon adenocarcinoma cells. hit rate 1.8% among 340,000. SW480 DNA re-replication, Hoechst DNA content imaging, 48 h. Potency, µM (top dose mostly 46.1 µM), for inactives: at the highest dose re-replication activation, usual class: activators; note: potency is the fitted concentration of half-maximal effect; % of control where 0% means no effect; nearly all actives have a fitted effect of over 55% in size
#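 First, 250 cells per well were seeded. Next, compound or vehicle (23 nL) was pinned in, plates sat 48 hr at 37 C. Finally Hoechst was added for 40 min before fluorescence scanning.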
# MCF10A rereplic = A quantitative high throughput screen for small molecules that induce DNA re-replication in MCF 10a normal breast cells. MCF 10A DNA re-replication, Hoechst nuclear intensity, 48 h. Potency, µM (doses to about 46.1 µM), for inactives: at the highest dose activity, positive = re-replication, usual class: activators. hit rate 2.9% among 350,000; note: potency is the fitted concentration of half-maximal effect; % of control where 0% means no effect; nearly all actives have a fitted effect of over 50% in size
# IL-1B inflam inh = qHTS for Inhibitors of Inflammasome Signaling: IL-1-beta AlphaLISA Primary Screen | THP-1 LPS/ATP IL-1B secretion, AlphaLISA, 16 h; active compounds read low | activity change, % at 57.5 µM | hit rate 4.7% among 360,000 | AID 743279, 2014; in the data active = activity change below about -50%; inconclusive = mostly about -30% to -49%; note: % is set by controls: 0 for no effect and ±100 for the full control effect
#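 Secreted IL-1B measured by AlphaLISA bead assay after 16 h compound exposure of THP-1 cells; compounds (final up to 57.5 uM) added 1 h before LPS (250 ng/mL) and ATP (1.25 mM) stimulation; lower signal means less secretion.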
# * marks the source's active call; other numbers are inactive results; ? = inconclusive; nt = no result shown. Unless noted, calls come from the whole dose curve; as a rule, active = well fitted curve in the direction sought with a large enough effect; inconclusive = small, poorly fitted or top-dose-only effect, or another doubt; inactive = no such curve, though single readings can be large; an effect the other way counts as inactive or inconclusive.
SMILES,TDP1 cell CPT,BCR signal inh,TDP1 cell noCPT,SW480 rereplic,MCF10A rereplic,IL-1B inflam inh
O=C(/C=C/c1cccs1)Nc1ccc(Br)cn1,0.259µM*,?,0.326µM*,?,?,77.9
C[C@H](CO)N1C[C@H](C)[C@@H](CN(C)Cc2ccc3cccnc3c2)OCc2cnnn2CCCC1=O,-7.8%,nt,-2.4%,nt,nt,1.9
Cn1nc(C(=O)NCC2COc3ccccc3O2)c2ccccc2c1=O (centres undefined),23.1µM*,3.6%,20.6µM*,-12.2%,-4.2%,6.3
CCOc1ccc(S(=O)(=O)Nc2cccc(C(=O)NCC3CCCO3)c2)cc1 (centres undefined),?,0.7%,?,-1.4%,9.4%,14.2
CC1CCN(c2nc3c(c(=O)[nH]c(=O)n3C)n2CC(C)CSc2nnnn2-c2ccccc2)CC1 (centres undefined),16.4µM*,-5.7%,?,-0.7%,1.1%,?
COc1ccccc1CCNC(=O)C(=O)NCC1OCCN1S(=O)(=O)c1ccc2c(c1)OCCO2 (centres undefined),?,-4.6%,?,-3.6%,-0.2%,-15.6
O=C(O)CSc1c2c(nc3cc(C(=O)Nc4ccc(F)c(Cl)c4)ccc13)CCC2,11.4%,nt,-1.8%,nt,nt,nt
